From PubChem BioAssay (NCI) come the findings set out here.

The panel holds about 83,000 compounds, 20% with a hit somewhere; the sample as a whole holds those more often.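 For each line, cells grew in 96-well plates with the test compound present at a single concentration for 48 hours.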 A number with no mark means an inactive call. Calls of active or inactive are those of the source. The calls were made as follows: active = growth percent below 10; inactive = the rest.

Test systems include SK-MEL-2 melanoma; EKVX NSCLC; SN12C renal; UO-31 renal; TK-10 renal; ACHN renal; CAKI-1 renal; A498 renal; CCRF-CEM leukemia; MOLT-4 leukemia; OVCAR-8 ovarian; OVCAR-5 ovarian; OVCAR-4 ovarian; SK-OV-3 ovarian; IGROV1 ovarian; OVCAR-3 ovarian; HS 578T breast; NCI/ADR-RES ovarian; RPMI-8226 leukemia.
What all share (assay): NCI-60 one-dose screen, 48 h (100 = growth as untreated, 0 = no growth, -100 = all killed)
Common to all, as to conditions: 10 µM unless noted

Consider `COc1cc(C2NC(=O)c3ccccc3N2)ccc1OCCCCCOc1c(OC)cc(C2=NOC(c3cc(OC)c(OC)c(OC)c3)C2)cc1OC` (configuration not stated), for which the growth in the test with SK-MEL-2 melanoma was 76.9%; with EKVX NSCLC, 50.6%; in the test with SN12C renal, 92.6%; in the test with UO-31 renal, 69.2%; in the test on TK-10 renal, 100%; in the test on ACHN renal, 41.3%. Also, the growth with CAKI-1 renal was 89.2%; in the test with A498 renal it was 99.3%; in the test with CCRF-CEM leukemia, 44.8%; in the test with MOLT-4 leukemia, 24.6%; in the test on OVCAR-8 ovarian, 88.2%; in the test on OVCAR-5 ovarian, 103%. Moreover, the growth with OVCAR-4 ovarian is 28.8%; in the test on SK-OV-3 ovarian, 93.8%; in the test with IGROV1 ovarian, 15.2%; in the test on OVCAR-3 ovarian, 78.6%; with HS 578T breast, 102%; in the test on NCI/ADR-RES ovarian, 65%.
For the compound `O=c1c2cc(F)ccc2sc2c(NCCCN3CCCC3)nc3ccccc3c12`, the growth with SK-MEL-2 melanoma is 85.4%; with EKVX NSCLC, 53.5%; with SN12C renal it was 42.3%; with UO-31 renal it was 15.1%; in the test on TK-10 renal, 57.9%; with ACHN renal it was 41.8%. In addition, the growth in the test on CAKI-1 renal is 30.4%; in the test with A498 renal it was 46.6%; with CCRF-CEM leukemia, 29%; with MOLT-4 leukemia it was -14.5% (active); with OVCAR-8 ovarian, 55.6%; in the test with OVCAR-5 ovarian, 70.3%. Also, the growth is 48.7% with OVCAR-4 ovarian; 88.9% in the test on SK-OV-3 ovarian; 15.1% in the test with IGROV1 ovarian; 29.3% with OVCAR-3 ovarian; 43.8% in the test with HS 578T breast; 67.5% in the test with NCI/ADR-RES ovarian.
As for `Cn1c(I)c(C#C[Si](C)(C)C)c(=O)n(C(=O)c2ccccc2)c1=O`, the growth in the test on SK-MEL-2 melanoma was 81%; in the test on EKVX NSCLC, 91.2%; with SN12C renal, 51%; in the test on UO-31 renal, -78.4% (active); in the test on TK-10 renal it was 43.6%; in the test with ACHN renal it was 11.5%. For the same compound, the growth with CAKI-1 renal was 40.9%; in the test with A498 renal, 105%; with CCRF-CEM leukemia, -57.5% (active); in the test on MOLT-4 leukemia, -69.9% (active); in the test with RPMI-8226 leukemia, -9.86% (active); in the test with OVCAR-8 ovarian, -20.6% (active). In addition, the growth in the test with OVCAR-5 ovarian was 60.9%; in the test on SK-OV-3 ovarian it was 101%; in the test with OVCAR-3 ovarian, 14.2%; with HS 578T breast, 41%; in the test on NCI/ADR-RES ovarian, 88.1%.
As for `O=S(=O)(NCCCNc1cc(-c2c(-c3cccc(O)c3)nc3sccn23)ccn1)c1cccc(Cl)c1`, the growth was 63.7% in the test with SK-MEL-2 melanoma; 58.6% in the test on EKVX NSCLC; 27% with SN12C renal; 31.5% in the test with UO-31 renal; 94.4% in the test on TK-10 renal; 41.6% with ACHN renal. The growth is 43% in the test on CAKI-1 renal; 80.4% in the test on A498 renal; 22.8% in the test on CCRF-CEM leukemia; 15.2% with MOLT-4 leukemia; 17.1% in the test with OVCAR-8 ovarian; 107% in the test with OVCAR-5 ovarian. Also, the growth was 35.2% with OVCAR-4 ovarian; 49.1% with SK-OV-3 ovarian; 40.5% in the test with IGROV1 ovarian; 32.7% in the test on OVCAR-3 ovarian; 32.5% in the test with HS 578T breast; 76.7% in the test with NCI/ADR-RES ovarian.
As to `COc1cc(C2CC(=O)Nc3c2c(C)nn3-c2nc3ccccc3[nH]2)cc2c1OCC(=O)N2` (configuration not stated), the growth in the test on SK-MEL-2 melanoma is 68.1%; in the test with EKVX NSCLC, 79.3%; in the test on SN12C renal it was 76.3%; with UO-31 renal, 51.9%; with TK-10 renal it was 87.3%; in the test with ACHN renal it was 70.4%. Also, the growth in the test on CAKI-1 renal was 95.1%; with A498 renal, 21.4%; in the test with CCRF-CEM leukemia, 12.7%; in the test with MOLT-4 leukemia it was -20.1% (active); with RPMI-8226 leukemia, 74.1%; in the test on OVCAR-8 ovarian, 34.9%. Besides, the growth with OVCAR-4 ovarian was 73.2%; in the test on SK-OV-3 ovarian, 28.6%; in the test on IGROV1 ovarian it was 60.4%; in the test with OVCAR-3 ovarian it was 13.6%; with HS 578T breast, 26.7%; in the test with NCI/ADR-RES ovarian, 93.2%.
For `CC(C)(C)OC(=O)Nc1ccc2c(c1)C(NC(=O)Nc1cccc(C#N)c1)CC(C)(C)O2` (configuration not stated), the growth with SK-MEL-2 melanoma was 36.3%; with EKVX NSCLC it was 32.2%; in the test with SN12C renal it was 62.9%; in the test with UO-31 renal, 40.8%; in the test with TK-10 renal, 39.3%; with ACHN renal, 50.9%. Besides, the growth is 39.2% in the test with CAKI-1 renal; 57.5% in the test on A498 renal; 41.7% with CCRF-CEM leukemia; 17.1% in the test on MOLT-4 leukemia; 22.3% in the test with RPMI-8226 leukemia; 45.6% in the test with OVCAR-8 ovarian. The growth is 87.6% with OVCAR-5 ovarian; 58% in the test with SK-OV-3 ovarian; 46% in the test on IGROV1 ovarian; 85.5% in the test with HS 578T breast; 48% in the test on NCI/ADR-RES ovarian.
Turning to `CNc1ccc(NC)c2c1C(=O)c1ccccc1C2=O`, the growth is 97.7% in the test on SK-MEL-2 melanoma; 94.6% in the test on EKVX NSCLC; 80.3% with SN12C renal; 77.7% in the test with UO-31 renal; 84.9% in the test on TK-10 renal; 77.7% with ACHN renal. Also, the growth with CAKI-1 renal is 76.4%; with A498 renal it was 94.4%; in the test with CCRF-CEM leukemia it was 84.3%; in the test on MOLT-4 leukemia, 92.1%; in the test on OVCAR-8 ovarian, 71.5%; in the test with OVCAR-5 ovarian, 101%. The growth in the test on OVCAR-4 ovarian is 68.4%; in the test with SK-OV-3 ovarian, 67.4%; in the test with IGROV1 ovarian, 69%; in the test with OVCAR-3 ovarian it was 95.4%; in the test with HS 578T breast, 98.5%; in the test with NCI/ADR-RES ovarian, 88%.
With `Cc1ccc(NS(=O)(=O)c2ccc3c(c2)C(=O)CC(c2ccc(C(=O)C(C)C)cc2)N3)cc1C` (configuration not stated), the growth was 64.2% with SK-MEL-2 melanoma; 22.7% in the test with EKVX NSCLC; 76.4% in the test with SN12C renal; 51.7% in the test on UO-31 renal; 77.9% in the test with TK-10 renal; 55.1% with ACHN renal. For the same compound, the growth was 55.9% in the test with CAKI-1 renal; 45.2% in the test on A498 renal; 50.3% with CCRF-CEM leukemia; 54.5% with MOLT-4 leukemia; 73.4% in the test on OVCAR-8 ovarian; 80.1% in the test on OVCAR-5 ovarian. Further, the growth with OVCAR-4 ovarian was 62.9%; with SK-OV-3 ovarian it was 74.4%; in the test on IGROV1 ovarian it was 66.8%; in the test with OVCAR-3 ovarian, 74.4%; with HS 578T breast it was 73.2%; in the test with NCI/ADR-RES ovarian it was 56.3%.
